The panel holds about 83,000 compounds, 20% with a hit somewhere; the sample as a whole holds those more often.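 Plates (96-well) were seeded with cells, treated with compound at one concentration, and incubated for 48 hours before percent growth was determined.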 Values without a mark were called inactive. The calls were made as follows: active = growth percent below 10; inactive = the rest.
tested on: OVCAR-5 ovarian; assay: NCI-60 one-dose screen, 48 h (100 = growth as untreated, 0 = no growth, -100 = all killed); settings: 10 µM unless noted

Structure (SMILES)	growth [%]
CCOC(=O)/C(C#N)=C\c1c[nH]c2ccccc12	111
CC(=O)N(C)N=Nc1ccc(C)cc1	83.1
COc1cc(C(=O)N2CCN(c3ccccc3)CC2)c2ccccc2n1	39.4
CCOC(=O)c1ccc(NC(=O)Nc2nccs2)cc1	25.9
O=c1n(CC2CO2)c(=O)n(CC2CO2)n1CC1CO1 (stereo not drawn)	130
CCCCCCCCCCCCSC1=C(Cl)C(=O)C(OC)=C(OC)C1=O	80
Cc1ccc(N2C(=O)c3cccc4c(N)c(S(=O)(=O)O)cc(c34)C2=O)cc1	84.7
S=C=Nc1ccc2ccccc2c1	107
Oc1cccnc1CN1CCCC1	97.9
O=C1C=C(c2ccccc2)C(O)(c2ccccc2)C1 (stereo not drawn)	93.6
Cc1cc(C)cc(OCC(=O)O)c1	94.6
Cc1cccc(C)c1NC(=S)/N=C\c1c(O)[nH]c(=O)[nH]c1=O	109
NNC(=O)N/N=C1\C(=O)N(c2nccs2)C(=O)C(=O)C1c1nc2ccccc2s1 (stereo not drawn)	102
O=[N+]([O-])c1c(O)c(CNCCCO)cc(CNCCCO)c1O	108
O=C1Nc2ccccc2/C1=C\c1ccccc1O	94.4
CN(C)c1ccc2c(N(C)C)cc(N(C)C)nc2c1	102
Cc1cccc(-[n+]2noc(N)n2)c1	99.2
O=S(Cc1ccccc1)/C(=C/NC(=S)Nc1cc(Cl)ccc1Cl)c1ccccc1 (stereo not drawn)	100
